# Reference: paper PMC4336329 (PLoS ONE, 2015)
# Hit rate of the full screen: of about 310,000 compounds, about 14,000 (4.5%) showed an effect of 50% or more. Effects have a minus sign here. Shown is part of a subset that was picked to be rich in strong results.
# Biological target: human ether-à-go-go-related gene (hERG) potassium channel (human, UniProt Q12809)
# Test: primary screen, population patch clamp on CHO cells stably expressing hERG; higher = less effect of the substance
# 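Also: peak tail current of the secondary pulse compared with the same well before compound.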
# Chain of human ether-à-go-go-related gene (hERG) potassium channel (Q12809 whole entry, looked up): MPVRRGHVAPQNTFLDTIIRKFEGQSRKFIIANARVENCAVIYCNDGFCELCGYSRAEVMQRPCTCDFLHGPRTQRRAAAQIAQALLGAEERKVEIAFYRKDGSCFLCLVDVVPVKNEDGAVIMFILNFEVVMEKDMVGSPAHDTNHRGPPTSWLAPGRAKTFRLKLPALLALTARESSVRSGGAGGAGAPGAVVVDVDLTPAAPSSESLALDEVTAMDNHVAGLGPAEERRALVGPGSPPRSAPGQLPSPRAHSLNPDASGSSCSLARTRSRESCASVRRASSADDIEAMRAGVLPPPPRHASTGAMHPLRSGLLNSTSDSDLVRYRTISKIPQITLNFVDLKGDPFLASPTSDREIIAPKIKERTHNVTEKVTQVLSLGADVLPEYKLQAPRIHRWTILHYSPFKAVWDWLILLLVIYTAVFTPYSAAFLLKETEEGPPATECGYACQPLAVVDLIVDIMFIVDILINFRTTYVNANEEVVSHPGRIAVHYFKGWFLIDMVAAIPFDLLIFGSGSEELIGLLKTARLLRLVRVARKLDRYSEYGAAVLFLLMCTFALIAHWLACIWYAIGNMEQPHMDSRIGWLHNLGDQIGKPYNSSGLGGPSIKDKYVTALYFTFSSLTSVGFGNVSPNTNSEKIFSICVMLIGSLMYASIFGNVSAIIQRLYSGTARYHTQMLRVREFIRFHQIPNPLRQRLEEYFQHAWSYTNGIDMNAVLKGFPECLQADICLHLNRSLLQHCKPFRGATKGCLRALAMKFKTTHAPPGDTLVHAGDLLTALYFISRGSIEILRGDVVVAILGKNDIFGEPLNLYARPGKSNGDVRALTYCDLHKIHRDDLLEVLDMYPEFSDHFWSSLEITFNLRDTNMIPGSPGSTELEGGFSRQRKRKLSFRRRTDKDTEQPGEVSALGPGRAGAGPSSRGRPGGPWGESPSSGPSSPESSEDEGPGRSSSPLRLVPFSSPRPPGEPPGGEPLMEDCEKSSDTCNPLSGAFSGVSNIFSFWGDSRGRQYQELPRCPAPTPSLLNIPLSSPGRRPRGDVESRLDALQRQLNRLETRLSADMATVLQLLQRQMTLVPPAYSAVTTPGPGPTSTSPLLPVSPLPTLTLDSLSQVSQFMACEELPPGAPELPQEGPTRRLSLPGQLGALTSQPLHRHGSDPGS
row,SMILES,"hERG current change (%, negative = inhibition) at 10uM [%]"
1,Cc1ccccc1-c1noc(-c2ccccc2C(=O)NCC2CCCO2)n1 (stereo not drawn),-3.02
2,O=c1[nH]c(=S)n(-c2ccc(Cl)cc2)c(O)c1/C=N/N1CCOCC1,-6.08
3,CC(CC(=O)Nc1ccc(S(=O)(=O)N2CCOCC2)cc1)c1ccccc1 (stereo not drawn),-4.25
4,O=C1c2cccc(Cl)c2C(=O)c2c1cccc2N1CCCC1,-9.16
5,CC(=O)Nc1ccc(S(=O)(=O)N(CC(=O)O)Cc2ccccc2)cc1,-12.6
6,CC(CN1CCCC1)OC(=O)C(c1ccccc1)c1ccccc1.Cl (stereo not drawn),-42.2
7,O=C(NCc1ccc(Cl)cc1)C(=O)NCC(c1cccnc1)N1CCN(c2ccc(F)cc2)CC1 (stereo not drawn),-45.5
8,COC(=O)c1cc2ccsc2n1CC(=O)NCC1CCCO1 (stereo not drawn),10.6
9,N#Cc1ccc(Sc2ccccn2)c([N+](=O)[O-])c1,-61.5
10,Cc1cccc(N2C(=O)C(O)=C(C(=O)c3cccs3)C2c2ccc(F)cc2)n1 (stereo not drawn),14.9
11,Cc1ccc2nc(-c3cccc(Br)c3)cc(C(=O)NC3CC3)c2c1,13.7
12,CC(Sc1nc(-c2ccccc2)cc(C(F)(F)F)n1)C(=O)NCc1ccco1 (stereo not drawn),10.2
13,Br.C1=C(c2cccc3ccccc23)N2CCN=C2S1,-34.5
14,Cc1ccccc1NS(=O)(=O)c1ccc(C)c(C(=O)N2CCOCC2)c1,1.47
15,O=c1c2ccccc2oc2cc(NCCCn3ccnc3)ccc12,-60.9
16,COc1ccc(CC(=O)N2N=C(C)CC2(O)C(F)(F)F)cc1 (stereo not drawn),2.87
17,COc1ccccc1N(CC(=O)NCCSCc1ccccc1)S(C)(=O)=O,4.03
18,COC(=O)c1cc2cc(OC)ccc2n1C,0.821
19,Cc1ccc(S(=O)(=O)NCC(c2ccccc2)N2CCCCC2)cc1 (stereo not drawn),1.79
20,O=C(Nc1cc(S(=O)(=O)N2CCOCC2)ccc1OCC(F)(F)F)C1=COCCO1,-42.8
21,CCCCC(=O)Nc1ccc2c(c1)nc(CCN1CCN(c3ccccn3)CC1)n2C,-56.5
22,COc1ccc(N2CCN(C(=O)C3CCN(C(=O)c4cccc(Cl)c4)CC3)CC2)cc1,-29.8
23,COc1ccc(S(=O)(=O)N2CCC3(CC2)OCCN3S(=O)(=O)c2cccs2)cc1,-23.8

row,SMILES,"hERG current change (%, negative = inhibition) at 10uM [%]"
1,Cc1oc(-c2cccc(Cl)c2)nc1CN1CCCC(C(=O)NC(C)c2ccc3c(c2)OCCO3)C1 (stereo not drawn),-57.5
2,CCOc1ccccc1CN1CCN(C2CCC2)CC1CCO (stereo not drawn),27.4
3,COCCn1c(SCC(=O)N2CC(=O)Nc3ccccc32)nc2ccccc2c1=O,-26.9
4,COc1cc(C(CC(=O)Nc2ccc(Cl)cn2)N2Cc3ccccc3C2=O)cc(OC)c1OC (stereo not drawn),-68.1
5,O=C(Nc1ccc(F)cc1)C1CCN(C(=O)c2ccc([N+](=O)[O-])cc2)CC1,-4.16
6,C[C@@H]1NC(=O)c2cc([N+](=O)[O-])cc(I)c2NCCCC[C@@H](C(N)=O)NC(=O)[C@H](CCC(=O)O)NC1=O,-9.34
7,COC(=O)C1=C(N)Oc2cc(C)n(Cc3ccncc3)c(=O)c2C1c1cccnc1 (stereo not drawn),-14.8
8,O=C(CCS(=O)(=O)c1ccccc1)N1CCN(c2ccc(F)cc2)CC1,-35.9
9,Cc1ccc(NC(=O)c2ccco2)c(NC(=O)Cc2cccs2)c1,-2.72
10,CCn1c(-c2ccc(N)cc2)nc2ccccc21,4.21
11,CC(C)CC(NS(=O)(=O)c1cccc(C(=O)O)c1)C(=O)O (stereo not drawn),44.6
12,O=C(NCC1CCCO1)c1cccc(Oc2ccc([N+](=O)[O-])cc2)c1 (stereo not drawn),-73.7
13,CN(Cc1ccccc1)C(=O)c1nc2ccccn2c1CNCCOc1cccnc1,-31
14,CC(C(=O)Nc1cccc(S(=O)(=O)N2CCOCC2)c1)N1CCN(C)CC1 (stereo not drawn),-5.23
15,COc1ccc(CN2CC(C(=O)NCCC(C)C)CC2=O)cc1 (stereo not drawn),10.5
16,N#Cc1nc(Cc2cccc3ccccc23)oc1NCCCn1ccnc1,-71
17,CCOCCCN(C(=O)c1snc(C(N)=O)c1N)C(C(=O)NC1CCCC1)c1ccc(OC)cc1 (stereo not drawn),-60.5
18,COCC(=O)N/N=C\c1cccc(OC)c1OC/C=C/c1ccccc1,-15.6
19,COc1ccc(/C=C2\COc3ccccc3C2=O)cc1OC,-17.1
20,Cc1nc2c(-c3ccccc3)c(C)nn2c(C)c1CC(=O)O,5.02
21,CCc1ccc(-c2cc(C(F)(F)F)n3nc(C(=O)Nc4cnn(Cc5ccccc5C)c4)cc3n2)s1,5.41
22,CN(CC(=O)Nc1cccc(F)c1)C(=O)/C=C/c1cc(Br)ccc1OC(F)F,-54.8
